This is an account of results in PubChem BioAssay (Tox21).

A number with no mark means an inactive call. Records with an inconclusive call do not appear. Active and inactive are the calls of the source. Unless noted, the call rests on the fitted dose curve; in most records, active means well fitted curve in the direction sought with a large enough effect in the repeat runs; inconclusive means weak or mixed curves; inactive means no such curve, though single readings can be large; an effect the other way counts as inactive or inconclusive.

The target in assay [1] is Estrogen receptor beta (Homo sapiens) (UniProt Q92731). Kind of assay: qHTS assay to identify small molecule antagonists of the estrogen receptor beta (ER-beta) signaling pathway (AID 1259378; active means well fitted inhibition curve with a large enough effect in the signal ratio in the repeat runs, not every such curve was filed as active; the % refers to the signal ratio; further: potency means the concentration at half of the fitted maximal effect). In outline: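 ER-beta-UAS-bla HEK293T (GripTite) cells in 2% charcoal-stripped FBS medium were preincubated 6 hr at 37C, dosed with compound, then stimulated with 1 nM E2 (final) for 16 hr; beta-lactamase reporter read by B/G FRET fluorescence after 2 hr substrate loading.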
On the technique in general: Quantitative high-throughput screening tests each substance at several concentrations.

The nature of assay [2]: qHTS assay to identify small molecule agonists of the androgen receptor (AR) signaling pathway in the presence of an antagonist - cell viability counter screen (AID 1259379). Further: nearly all actives have a fitted effect of over 25% in size. Further: potency means the concentration at half of the fitted maximal effect.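 On activity change, negative = cytotoxicity: MDA-kb2 human breast cancer cells carrying an MMTV luciferase reporter; series mostly up to about 92 µM.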 In outline:
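Viability counter screen: CellTiter-Fluor fluorescence, measured in the same wells as the luciferase read-out. MDA-kb2 cells, 3,000/well, with nilutamide at 3.0uM final and compounds at 15 concentrations, 16 hr at 37C, 0% CO2.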

Assay [3] is described as follows: qHTS assay to identify small molecule agonists of the estrogen receptor beta (ER-beta) signaling pathway - cell viability counter screen (AID 1259380). Further: nearly all actives have a fitted effect of over 30% in size. Further: potency means the concentration at half of the fitted maximal effect. In a few lines:
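Luminescence read-out (CellTiter-Glo, 30 min, room temp) taken in the same wells as the beta-lactamase reporter assay; ER-beta-UAS-bla HEK293T cells exposed to DMSO-dissolved compounds for 16 hr at 37C in 2% charcoal-stripped FBS medium.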

Assay [4] has as its target Androgen receptor (Homo sapiens) (UniProt P10275). In words: qHTS assay to identify small molecule agonists of the androgen receptor (AR) signaling pathway in the presence of an antagonist (AID 1259381; calls by dose curve; further: nearly all actives have a fitted effect of over 15% in size). In outline:
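Luciferase read-out (ONE-Glo, 30min room temperature) in MDA-kb2 MMTV-reporter cells; agonist mode run in presence of AR antagonist nilutamide, 3.0uM final. Compounds tested as 15-point series, 16hr exposure at 37C, 0% CO2.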

Assay [5] in a line: qHTS assay to identify small molecule antagonists of the estrogen receptor beta (ER-beta) signaling pathway - cell viability counter screen (AID 1259382). Further: nearly all actives have a fitted effect of over 55% in size. Further: potency means the concentration at half of the fitted maximal effect. On activity change, negative = cytotoxicity: series mostly up to about 92 µM. In outline:
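Luminescent ATP read-out (CellTiter-Glo, 30 min, RT) taken in the same wells as the bla reporter assay. HEK293T ER-beta-UAS-bla cells in 2% charcoal-stripped FBS were exposed to compounds with 1nM E2 for 16 hr at 37C.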

Assay [6] can be described thus: qHTS assay to identify small molecule agonists or antagonists of the thyroid stimulating hormone receptor (TSHR) signaling pathway - wild type cell line counter screen (AID 1259384; calls by dose curve). In a few lines:
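Wild-type HEK293 cells were plated 18 h at 37 C/5% CO2, pin-dosed with compound plus Ro20-1724 medium, held 30 min at room temperature, then given cAMP-d2 and anti-cAMP-cryptate; fluorescence was read after 1 h. Fifteen concentrations, triplicate.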

In assay [7] the target is Thyrotropin receptor (Homo sapiens) (UniProt P16473). Kind of assay: qHTS assay to identify small molecule antagonists of the thyroid stimulating hormone receptor (TSHR) signaling pathway (AID 1259385; calls by dose curve; further: nearly all actives have a fitted effect of over 20% in size; further: potency means the concentration at half of the fitted maximal effect). In outline: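 TSHR-HEK293 cells were plated and held 18 h at 37C/5% CO2, then given compound plus Ro20-1724 and stimulated with TSH at 1.5 ng/mL final. After 30 min at room temperature, cAMP was detected with cAMP-d2/anti-cAMP-cryptate (1 h) by fluorescence.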

Assay [8] can be described thus: qHTS assay to identify small molecule agonists of the estrogen receptor alpha (ER-alpha) signaling pathway in the presence of an antagonist - cell viability counter screen (AID 1259386). Further: series mostly up to about 92 µM; nearly all actives have a fitted effect of over 30% in size. In outline: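 Read-out: CellTiter-Fluor fluorescence after 1hr reagent incubation, measured in the same wells as the luciferase readout. VM7Luc4E2 cells were exposed to 15 compound concentrations with 10.0nM ICI-182,780 for 22hr at 37C.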

The target in assay [9] is Progesterone receptor (Homo sapiens) (UniProt P06401). Kind of assay: qHTS assay to identify small molecule agonists of the progesterone receptor (PR) signaling pathway (AID 1346784; calls by dose curve; further: nearly all actives have a fitted effect of over 30% in size). In a few lines: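 Agonist qHTS: compounds pinned onto 3,000 PR-UAS-bla HEK 293T cells per well in charcoal-stripped serum medium, 16hr at 37C, then beta-lactamase activity measured by LiveBLAzer FRET fluorescence after 2 hours at room temperature.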

Assay [10] addresses Estrogen receptor (Homo sapiens) (UniProt P03372). Kind of assay: qHTS assay to identify small molecule agonists of the estrogen receptor alpha (ER-alpha) signaling pathway in the presence of an antagonist (AID 1259383; calls by dose curve; further: top concentration of the series differs between compounds; nearly all actives have a fitted effect of over 15% in size). In a few lines: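 Luciferase luminescence (ONE-Glo, 30min at room temperature) measured in VM7Luc4E2 cells after 22hr compound exposure at 15 concentrations, with 10.0nM ICI-182,780 final present; cells express endogenous ER-alpha and carry four EREs upstream of luciferase.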
On the % scale 0 is the no-effect control and ±100 the full control effect.

Chain of Androgen receptor (Homo sapiens) (P10275 whole entry, looked up): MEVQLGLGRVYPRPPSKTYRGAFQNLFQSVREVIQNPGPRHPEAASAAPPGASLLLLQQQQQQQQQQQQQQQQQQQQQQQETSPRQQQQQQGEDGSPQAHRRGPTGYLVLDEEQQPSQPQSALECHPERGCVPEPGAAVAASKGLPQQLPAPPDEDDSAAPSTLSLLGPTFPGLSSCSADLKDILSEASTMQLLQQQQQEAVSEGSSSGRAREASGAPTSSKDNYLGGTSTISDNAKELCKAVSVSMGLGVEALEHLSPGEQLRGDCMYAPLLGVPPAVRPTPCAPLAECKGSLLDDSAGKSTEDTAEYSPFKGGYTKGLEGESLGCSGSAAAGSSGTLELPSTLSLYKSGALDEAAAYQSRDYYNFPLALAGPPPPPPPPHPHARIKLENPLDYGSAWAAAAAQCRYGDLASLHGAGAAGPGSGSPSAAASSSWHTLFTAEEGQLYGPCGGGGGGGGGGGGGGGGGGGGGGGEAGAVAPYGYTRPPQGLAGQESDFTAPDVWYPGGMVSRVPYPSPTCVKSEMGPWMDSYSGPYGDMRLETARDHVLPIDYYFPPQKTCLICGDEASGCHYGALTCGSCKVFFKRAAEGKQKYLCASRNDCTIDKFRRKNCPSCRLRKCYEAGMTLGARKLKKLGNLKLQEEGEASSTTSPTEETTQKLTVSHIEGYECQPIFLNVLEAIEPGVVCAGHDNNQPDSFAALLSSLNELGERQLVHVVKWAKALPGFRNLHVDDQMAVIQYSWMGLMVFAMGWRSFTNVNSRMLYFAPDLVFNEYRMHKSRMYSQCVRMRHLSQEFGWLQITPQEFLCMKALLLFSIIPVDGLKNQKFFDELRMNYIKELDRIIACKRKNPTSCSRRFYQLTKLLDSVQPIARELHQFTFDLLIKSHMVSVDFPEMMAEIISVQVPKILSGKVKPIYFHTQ
Chain of Estrogen receptor (Homo sapiens) (P03372 whole entry, looked up): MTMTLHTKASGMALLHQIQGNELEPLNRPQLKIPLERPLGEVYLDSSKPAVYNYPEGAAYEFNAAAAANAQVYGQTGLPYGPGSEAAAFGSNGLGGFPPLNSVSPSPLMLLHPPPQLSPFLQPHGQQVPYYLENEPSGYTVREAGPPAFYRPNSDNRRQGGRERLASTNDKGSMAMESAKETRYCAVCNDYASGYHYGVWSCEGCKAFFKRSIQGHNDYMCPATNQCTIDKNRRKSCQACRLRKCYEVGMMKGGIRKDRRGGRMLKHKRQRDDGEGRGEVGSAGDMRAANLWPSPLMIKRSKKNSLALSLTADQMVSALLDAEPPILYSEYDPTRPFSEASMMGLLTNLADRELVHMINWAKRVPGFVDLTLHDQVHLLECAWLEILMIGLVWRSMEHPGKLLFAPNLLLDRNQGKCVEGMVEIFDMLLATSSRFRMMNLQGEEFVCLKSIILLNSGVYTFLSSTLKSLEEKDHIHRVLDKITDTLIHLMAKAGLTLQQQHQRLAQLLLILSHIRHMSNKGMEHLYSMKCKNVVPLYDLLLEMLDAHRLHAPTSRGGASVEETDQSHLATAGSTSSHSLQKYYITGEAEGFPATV
Chain of Progesterone receptor (Homo sapiens) (P06401 whole entry, looked up): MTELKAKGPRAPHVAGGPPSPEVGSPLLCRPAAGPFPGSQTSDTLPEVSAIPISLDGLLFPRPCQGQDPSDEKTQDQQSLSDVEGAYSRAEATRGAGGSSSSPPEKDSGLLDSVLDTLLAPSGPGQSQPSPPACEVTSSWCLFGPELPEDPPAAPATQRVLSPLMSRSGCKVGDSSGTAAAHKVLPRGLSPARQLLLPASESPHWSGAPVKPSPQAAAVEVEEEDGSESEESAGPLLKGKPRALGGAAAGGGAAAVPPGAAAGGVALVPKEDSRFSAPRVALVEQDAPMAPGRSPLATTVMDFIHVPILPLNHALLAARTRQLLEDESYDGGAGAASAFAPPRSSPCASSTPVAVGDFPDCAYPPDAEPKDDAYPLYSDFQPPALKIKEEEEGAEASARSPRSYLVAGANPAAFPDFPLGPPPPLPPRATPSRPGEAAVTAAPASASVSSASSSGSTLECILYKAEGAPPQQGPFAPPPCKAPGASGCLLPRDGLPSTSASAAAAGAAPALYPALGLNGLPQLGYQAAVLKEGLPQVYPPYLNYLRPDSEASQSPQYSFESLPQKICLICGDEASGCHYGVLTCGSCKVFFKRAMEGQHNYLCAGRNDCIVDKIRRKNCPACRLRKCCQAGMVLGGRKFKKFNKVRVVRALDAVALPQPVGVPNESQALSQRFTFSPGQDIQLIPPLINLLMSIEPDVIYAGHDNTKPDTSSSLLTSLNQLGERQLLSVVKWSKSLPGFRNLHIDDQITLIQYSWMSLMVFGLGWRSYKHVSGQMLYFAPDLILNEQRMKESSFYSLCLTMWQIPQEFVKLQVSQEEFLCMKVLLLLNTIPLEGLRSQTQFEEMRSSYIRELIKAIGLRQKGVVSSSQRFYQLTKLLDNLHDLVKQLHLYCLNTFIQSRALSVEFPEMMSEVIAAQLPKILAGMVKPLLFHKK
Chain of Estrogen receptor beta (Homo sapiens) (Q92731 whole entry, looked up): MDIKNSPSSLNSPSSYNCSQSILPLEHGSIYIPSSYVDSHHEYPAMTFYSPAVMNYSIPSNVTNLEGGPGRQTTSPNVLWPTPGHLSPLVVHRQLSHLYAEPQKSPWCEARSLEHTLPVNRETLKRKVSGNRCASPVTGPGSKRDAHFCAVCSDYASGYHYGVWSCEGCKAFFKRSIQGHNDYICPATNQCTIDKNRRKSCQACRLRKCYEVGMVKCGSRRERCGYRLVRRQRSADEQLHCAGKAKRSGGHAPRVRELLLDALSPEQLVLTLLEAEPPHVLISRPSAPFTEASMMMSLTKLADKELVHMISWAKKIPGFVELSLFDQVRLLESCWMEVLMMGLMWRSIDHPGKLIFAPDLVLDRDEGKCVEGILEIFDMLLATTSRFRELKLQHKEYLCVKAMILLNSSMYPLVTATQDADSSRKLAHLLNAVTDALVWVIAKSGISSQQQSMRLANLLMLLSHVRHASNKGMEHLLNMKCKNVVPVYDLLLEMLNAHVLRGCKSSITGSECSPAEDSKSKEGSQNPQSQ
Chain of Thyrotropin receptor (Homo sapiens) (P16473 whole entry, looked up): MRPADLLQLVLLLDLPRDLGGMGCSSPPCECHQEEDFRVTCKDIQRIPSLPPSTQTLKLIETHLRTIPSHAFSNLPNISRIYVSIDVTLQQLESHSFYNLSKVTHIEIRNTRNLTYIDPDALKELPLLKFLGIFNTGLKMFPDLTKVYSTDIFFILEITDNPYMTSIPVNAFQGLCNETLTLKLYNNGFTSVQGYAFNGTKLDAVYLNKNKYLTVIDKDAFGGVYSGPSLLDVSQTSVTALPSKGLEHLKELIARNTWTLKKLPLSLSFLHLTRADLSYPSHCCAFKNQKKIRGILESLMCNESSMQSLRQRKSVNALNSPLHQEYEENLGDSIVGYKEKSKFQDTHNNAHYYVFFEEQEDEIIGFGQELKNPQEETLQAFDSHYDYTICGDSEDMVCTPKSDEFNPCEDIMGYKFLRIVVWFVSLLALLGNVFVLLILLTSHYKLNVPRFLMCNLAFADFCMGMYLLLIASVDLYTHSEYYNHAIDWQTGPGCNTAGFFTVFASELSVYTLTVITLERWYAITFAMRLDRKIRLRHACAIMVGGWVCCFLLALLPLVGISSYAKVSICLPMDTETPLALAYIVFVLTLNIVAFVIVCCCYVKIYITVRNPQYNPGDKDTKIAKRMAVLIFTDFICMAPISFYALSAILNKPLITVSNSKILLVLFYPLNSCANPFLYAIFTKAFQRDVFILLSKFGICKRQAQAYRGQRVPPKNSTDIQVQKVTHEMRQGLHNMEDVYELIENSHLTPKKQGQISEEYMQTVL

As to `O=S(=O)(O)c1cc(S(=O)(=O)O)c2ccc3c(S(=O)(=O)O)cc(S(=O)(=O)O)c4ccc1c2c43`, the activity, negative = inhibition in assay [1] is -6.24% [at 19 µM]. Besides, the activity change, negative = cytotoxicity in [2] was 1.33% [at 19 µM]; in assay [3], 1.19% [at 19 µM]; in assay [5], 6.71% [at 19 µM]; in assay [8] it was -2.62% [at 19 µM]. In addition, the results for the activation in assay [4] and in [9] were 3.07% [at 19 µM] and -0.344% [at 19 µM], respectively. Moreover, the cAMP activity change in assay [6] was 5.29% [at 18.9 µM]. For the same molecule, the activity change, negative = inhibition in [7] was -2.92% [at 19 µM].
On to `C=C(C)CCCC`, for which the Potency entry in assay [1], in assay [2], in [3], in [4], in [5] and in assay [7] was “inactive” throughout. For the same molecule, in assay [8], the Potency result is “inactive”. Further, the result in assay [6] and in assay [9] was inactive.
As for `CC(=O)O[C@@H]1C[C@@H]2CC[C@@]1(C)C2(C)C`, the Potency result in [1], in [2], in assay [3], in assay [4], in assay [5] and in assay [7] was “inactive” each time. In addition, the Potency entry in assay [8] was “inactive”. Moreover, the result in assay [6] and in assay [9] was inactive.
`C[Si](C)O[Si](C)C`: the Potency result in [1], in [2], in assay [3], in assay [5], in [10] and in assay [7] was “inactive” in each case. Further, in assay [8], the Potency entry was “inactive”. Besides, the call in assay [6] and in assay [9] was inactive.
For the molecule `O=C(Nc1ccc(Cl)cc1)Nc1ccc(Cl)c(C(F)(F)F)c1`, the Potency in assay [1] is 7.5 µM (active); in [2], 11.9 µM (active); in assay [3] it was 13.3 µM (active); in assay [5] it was 13.3 µM (active); in [7], 26.6 µM (active). For the same molecule, the Potency result in [10] was “inactive”. Further, the call in assay [6] was inactive.
As to `CC(=O)C=O`, the Potency result in assay [1], in assay [2], in assay [3], in assay [4], in [5] and in [8] was “inactive” in each case. Also, the molecule was called inactive in [9].
Regarding `Cc1cncc(C)c1`, the Potency result in assay [1], in [2], in assay [3], in [5], in [10] and in [7] was “inactive” each time. Further, the Potency result in [8] is “inactive”. Also, the molecule was classed as inactive in [6] and in assay [9].
Take `CC(=O)c1ccccc1N`: the Potency entry in assay [1], in assay [2], in [3], in assay [5], in assay [10] and in assay [7] was “inactive” throughout. Further, in [8], the Potency entry was “inactive”. Also, the molecule was classed as inactive in assay [6] and in assay [9].
As for `COc1cccc(OC)c1O`, the Potency result in assay [1], in [2], in assay [3], in [4], in [5] and in assay [7] was “inactive” in each case. The Potency result in [8] was “inactive”. Moreover, the call in assay [6] and in assay [9] was inactive.
With `CCOC(/C=C(\C)CCC=C(C)C)OCC`, the Potency result in [1], in assay [2], in assay [3], in assay [5], in [10] and in assay [7] was “inactive” each time. In addition, in [8], the Potency entry was “inactive”. Besides, the call in assay [6] and in [9] was inactive.
Turning to `N[C@@H](CSSC[C@H](N)C(=O)O)C(=O)O`, the activity, negative = inhibition in assay [1] was 28.3% [at 0.349 µM]. Besides, the activity change, negative = cytotoxicity in assay [2] is 0.823% [at 0.35 µM]; in assay [3] it was 3.32% [at 0.349 µM]; in [5], -5.72% [at 0.349 µM]; in assay [8], 7.62% [at 0.349 µM]. For the same molecule, the activation in assay [4] is -0.591% [at 0.349 µM]; in assay [9], -4.21% [at 0.349 µM]. For the same molecule, in assay [6], the cAMP activity change is -6.57% [at 0.349 µM]. In addition, the activity change, negative = inhibition in [7] is 0.59% [at 0.349 µM].
For `COc1ccc(-n2nc(CCC(=O)N(C)O)cc2-c2ccc(Cl)cc2)cc1`, the Potency in assay [1] and in assay [3] was 7.5 µM (active) throughout. Moreover, the Potency entry in [2], in assay [4], in [10], in [7] and in [8] was “inactive” each time. Further, in assay [6], the outcome was inactive.
For `O=S(O)O`, in assay [1], the activity, negative = inhibition is 1.38% [at 19 µM]. For the same molecule, the activity change, negative = cytotoxicity in assay [2] is 1.09% [at 19 µM]; in assay [3], -0.0055% [at 19 µM]; in assay [5], 4.33% [at 19 µM]; in assay [8], 0.0003% [at 19 µM]. The activation in [10] was -0.842% [at 19 µM]. In [6], the cAMP activity change is -1.65% [at 18.9 µM]. Also, in assay [7], the activity change, negative = inhibition was 0.0817% [at 19 µM].
